BLM inh-1 – Bloom syndrome helicase (human) inhibition | P54132 | recombinant BLM DNA unwinding, fluorescence dequenching | Potency, µM (top dose mostly 56.1 µM), hits mostly inhibitors | 0.2% of 350,000 active | AID 2528; also: nearly all actives have a fitted effect of over 35% in size
TRb SRC2 PPI – disrupts binding of human TR beta to SRC2; TRbeta-SRC2 peptide binding, fluorescence polarization; receptor liganded with 1 µM T3; 0.065% of 280,000 active; P10828; Potency, µM (highest dose often 106 µM), hits mostly inhibitors; also: nearly all actives have a fitted effect of over 50% in size
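TRb LBD 0.6 uM + Texas Red SRC2 peptide 20 nM, 1 uM T3, Tris buffer w/ 5% DMSO; compound pinned, 5 h RT; FP read ex 555/em 632; normalized to unbound and bound controls.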
TexasRed fluor – counter-screen for TRb-SRC2 inhibitors: fluorescence interference | TRb/SRC2 Texas Red total fluorescence interference | Potency, µM (highest dose often 106 µM) | 0.29% of 280,000 active | AID 1479; active = well fitted curve in either direction with a large enough effect; inconclusive = small, poorly fitted or top-dose-only effect
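Flags fluorescent or light-absorbing compounds by total fluorescence, S + 2P, at 555 nm excitation and 632 nm emission. Mixture: 20 nM Texas Red SRC2 peptide, 0.6 uM human TRb LBD, 1 uM T3, 5% DMSO; compound exposure 5 h at ambient temperature.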
APE1 inh – APE1 (human) endonuclease inhibition; Potency, µM (doses to about 65.8 µM), hits mostly inhibitors; AID 2517; 0.35% of 350,000 active; recombinant APE1, TAMRA/BHQ-2 abasic DNA cleavage fluorescence; also: nearly all actives have a fitted effect of over 55% in size
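Readout is kinetic fluorescence (ex 525, em 598 nm) from cleavage of 50 nM TAMRA/BHQ-2 THF abasic duplex by 0.75 nM APE1, compound added 15 min beforehand at RT.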
GoLoco inh red – inhibitors of human Gai1-RGS12 GoLoco interaction (red fluorophore) | Gai1:RGS12 GoLoco peptide FP, rhodamine, 10 min | Potency, µM (doses to about 61.6 µM), hits mostly inhibitors | 0.44% of 230,000 active; active = well fitted inhibition curve with a large enough effect, not every such curve was filed as active; inactive = no such curve, though single readings can be large or run the other way; also: nearly all actives have a fitted effect of over 30% in size
RECQ1 inh-1 – blocks DNA unwinding by human RECQ1 | P46063 | RECQ1 DNA unwinding, red fluorescence kinetic read | Potency, µM (highest dose often 57.3 µM), actives largely listed as inhibitors | 0.54% of 240,000 active | AID 2549; also: nearly all actives have a fitted effect of over 30% in size
Target sequence (P46063 whole entry, looked up): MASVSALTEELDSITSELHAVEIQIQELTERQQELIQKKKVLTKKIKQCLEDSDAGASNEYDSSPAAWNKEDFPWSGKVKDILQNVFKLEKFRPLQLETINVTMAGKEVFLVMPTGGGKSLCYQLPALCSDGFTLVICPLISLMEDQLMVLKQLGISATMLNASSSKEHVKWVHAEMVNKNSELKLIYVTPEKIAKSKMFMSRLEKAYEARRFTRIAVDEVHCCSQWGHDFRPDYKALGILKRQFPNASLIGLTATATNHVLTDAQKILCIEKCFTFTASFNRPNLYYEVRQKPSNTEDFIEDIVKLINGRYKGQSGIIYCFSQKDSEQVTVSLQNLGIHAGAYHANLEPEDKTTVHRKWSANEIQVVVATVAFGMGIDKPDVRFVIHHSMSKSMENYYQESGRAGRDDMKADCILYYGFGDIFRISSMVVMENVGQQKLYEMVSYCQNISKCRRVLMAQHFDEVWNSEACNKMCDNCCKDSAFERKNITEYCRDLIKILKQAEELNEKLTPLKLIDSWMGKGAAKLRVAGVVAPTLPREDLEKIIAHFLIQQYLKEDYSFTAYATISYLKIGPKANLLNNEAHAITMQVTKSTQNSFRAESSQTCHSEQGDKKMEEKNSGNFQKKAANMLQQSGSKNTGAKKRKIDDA
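RECQ1T1 50 nM; forked duplex (20 bp + 30-nt ss tails) 200 nM, ATP 2 mM final; pH 8.0, 2 mM MgCl2, 2.5 ug/ml poly(dI-dC); 15 min compound preincubation; discontinuous kinetic read over 2 h at RT.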
BLM inh-2 – confirmation of inhibitors of human Bloom syndrome helicase BLM | shares compounds with BLM inh-1 | BLM DNA unwinding, fluorescence quenching, biochemical | Potency, µM, actives largely listed as inhibitors | 40% of 220 active | AID 2585;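 also: strand separation dequenches TAMRA so unwinding raises red fluorescence; series mostly up to about 69 µM; nearly all actives have a fitted effect of over 45% in size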
RECQ1 inh conf – confirmation of human RECQ1 helicase inhibitors; Potency, µM (doses to about 229 µM), hits mostly inhibitors; RECQ1 helicase DNA unwinding, fluorescence; 28% of 610 active; shares compounds with RECQ1 inh-1; AID 2708; also: nearly all actives have a fitted effect of over 45% in size
ADP FP counter – counter-screen for RECQ1 inhibitors: ADP displacement. shares compounds with RECQ1 inh-1. ADP fluorescence polarization displacement counterscreen. Potency, µM (series often up to 228 µM), hits mostly inhibitors. 27% of 530 active; also: nearly all actives have a fitted effect of over 45% in size
RECQ1 inh-2 – confirmation of human RECQ1 helicase inhibitors | shares compounds with RECQ1 inh-1 | recombinant RECQ1 DNA unwinding, red fluorescence | Potency, µM (titrated, usually from 119 µM), usual class: inhibitors | 15% of 1,100 active; also: nearly all actives have a fitted effect of over 50% in size
Large screens that a line does not name were inactive (follow-up assays come after a bar, where shown); ! = not confirmed by another sample; [ ] = dose if it differs, or a comment. Rows were chosen to be rich in hits. Some 0.9% of all compounds tested hit in one or more screens of this group. Unless noted, calls follow the shape of the dose curve; as a rule, active = well fitted curve in the direction sought with a large enough effect; inconclusive = small, poorly fitted or top-dose-only effect, or another doubt; inactive = no such curve, though single readings can be large; an effect the other way counts as inactive or inconclusive.

Cc1ccc(-n2cccc2/C=C2\C(=N)N3N=C(c4ccco4)SC3=NC2=O)cc1	BLM inh-1 20µM, APE1 inh 10µM, RECQ1 inh-1 inconclusive | BLM inh-2 28.9µM | RECQ1 inh-2 inconclusive
CN1/C(=C\C=N\O)C(C)(C)c2ccccc21	none
COc1ccccc1NC(=O)C(=O)c1cc(C)n(-c2cc(C)cc(C)c2)c1C	none (no result: APE1 inh, GoLoco inh red, RECQ1 inh-1)
OCCNCc1cccc(OCc2ccc(Cl)cc2)c1	none
O=C(Cn1nnc(-c2ccc(S(=O)(=O)N3CCCC3)cc2)n1)Nc1ccccc1-n1cccc1	none | RECQ1 inh conf inactive | ADP FP counter inactive
COc1ccccc1CNc1nc(-c2ccc(N(C)C)cc2)nc2ccccc12	BLM inh-1 14.1µM, RECQ1 inh-1 inconclusive | BLM inh-2 22.9µM | RECQ1 inh-2 inactive
COc1ccccc1CNc1nc(-c2ccc3c(c2)OCO3)nc2ccccc12	RECQ1 inh-1 inconclusive (no result: TRb SRC2 PPI, TexasRed fluor) | RECQ1 inh-2 inactive
O=C(/C=C\c1ccco1)c1ccc(NC(=O)c2ccco2)cc1	BLM inh-1 20µM, APE1 inh inconclusive, RECQ1 inh-1 inconclusive | BLM inh-2 inactive | RECQ1 inh-2 inconclusive
CCOc1cc2c(cc1OCC)C(CC(=O)O)N(C(=O)Nc1ccccc1C(F)(F)F)CC2 (stereo unspecified)	none (no result: APE1 inh, GoLoco inh red, RECQ1 inh-1)
COc1cccc2c1C(=O)c1c(O)c3c(c(O)c1C2=O)C[C@](O)(C(C)=O)C[C@H]3O[C@@H]1C[C@H](N)[C@H](O)[C@H](C)O1	BLM inh-1 14.1µM, TRb SRC2 PPI 12.6µM, TexasRed fluor 14.1µM[fluorescent], APE1 inh 10µM, GoLoco inh red 3.16µM, RECQ1 inh-1 14.1µM | BLM inh-2 18.2µM | ADP FP counter 0.891µM
CC1(C)S[C@@H]2[C@H](NC(=O)C(C(=O)O)c3ccsc3)C(=O)N2[C@H]1C(=O)O (stereo partly specified)	none (no result: BLM inh-1, TRb SRC2 PPI, TexasRed fluor, GoLoco inh red, RECQ1 inh-1)
COc1ccc(/C=C2/SC(=O)N(CCC(=O)Nc3ccc(C)cc3)C2=O)cc1OC	none
CC(C)(C)OC(=O)C[C@H]1C/C=C\C[C@@H](CC(=O)NCCO)C(=O)N2CCC[C@H]2COC1=O	none (no result: BLM inh-1, TRb SRC2 PPI, TexasRed fluor, GoLoco inh red, RECQ1 inh-1)
COCc1cc(=O)n2[nH]c(-c3ccco3)cc2n1	none
Oc1ccc(NCc2cccc(OCc3ccc(F)cc3)c2)cc1	BLM inh-1 14.1µM, TRb SRC2 PPI 11.2µM, RECQ1 inh-1 inconclusive | BLM inh-2 inconclusive | RECQ1 inh-2 inactive
CC(=O)OC(C)C	none (no result: BLM inh-1)
O=C(O)CCCCCN1C(=O)/C(=C\c2cn(-c3ccccc3)nc2-c2cccs2)SC1=S	BLM inh-1 15.8µM | BLM inh-2 32.4µM | RECQ1 inh conf inactive
Oc1ccc([C@@H]2CNCCc3c2cc(O)c(O)c3Cl)cc1	BLM inh-1 inconclusive, APE1 inh inconclusive, RECQ1 inh-1 inconclusive | BLM inh-2 inconclusive | RECQ1 inh conf inconclusive | ADP FP counter 7.08µM
CCOc1ccc2[nH]c(=O)c(C(c3nnnn3Cc3ccco3)N3CCN(C)CC3)cc2c1 (stereo unspecified)	BLM inh-1 1.12µM, TRb SRC2 PPI inconclusive, APE1 inh inconclusive, RECQ1 inh-1 7.08µM | BLM inh-2 inactive | RECQ1 inh conf inactive | ADP FP counter 44.7µM | RECQ1 inh-2 inactive
Cc1ccc(Oc2nc3ccccn3c(=O)c2/C=C(\C#N)C(=O)Nc2c(C)n(C)n(-c3ccccc3)c2=O)c(C)c1	none | RECQ1 inh conf inactive | ADP FP counter inactive
COc1cc(NC(=O)c2ccccc2)c(OC)cc1NC(=O)Cc1cccs1	BLM inh-1 11.2µM, TexasRed fluor inconclusive, APE1 inh 15.8µM, RECQ1 inh-1 12.6µM | BLM inh-2 16.2µM | RECQ1 inh conf inconclusive | ADP FP counter inactive | RECQ1 inh-2 inconclusive
S=C(Nc1ccc2nsnc2c1)N1CCCC1	BLM inh-1 7.94µM, TRb SRC2 PPI inconclusive, APE1 inh inconclusive, RECQ1 inh-1 inconclusive | BLM inh-2 inconclusive | RECQ1 inh-2 inactive
Cc1cccc(N2CCC(N3CCN(C4CCCCC4)C(CCO)C3)CC2)c1C (stereo unspecified)	BLM inh-1 14.1µM, APE1 inh 22.4µM, RECQ1 inh-1 inconclusive | BLM inh-2 inactive | RECQ1 inh-2 inactive
NCCCCCCCCCCCC(=O)O	none (no result: BLM inh-1, APE1 inh, GoLoco inh red, RECQ1 inh-1)
O=C(c1ccccc1)c1ccc(OCCOCCN2CCN(Cc3ccccc3)CC2)cc1	RECQ1 inh-1 inconclusive | RECQ1 inh-2 inactive
O=c1[nH]c(Nc2ccc(F)cc2)cc2ccccc12	BLM inh-1 31.6µM, TRb SRC2 PPI inconclusive, RECQ1 inh-1 inconclusive | BLM inh-2 inconclusive | RECQ1 inh-2 inactive
COc1ccc(Cl)cc1C(=O)NCc1nc(-c2cccc(C)c2)no1	TexasRed fluor inconclusive (no result: APE1 inh, GoLoco inh red, RECQ1 inh-1)
O=C(COc1ccc([N+](=O)[O-])cc1)Nc1nnc(-c2cccnc2)s1	BLM inh-1 15.8µM, APE1 inh inconclusive, RECQ1 inh-1 inconclusive | BLM inh-2 inconclusive | RECQ1 inh-2 inconclusive
CCCN(C(=O)c1cc2c(s1)CCC2)c1c(N)n(Cc2ccccc2)c(=O)[nH]c1=O	BLM inh-1 14.1µM, APE1 inh inconclusive, RECQ1 inh-1 22.4µM | BLM inh-2 inconclusive | RECQ1 inh conf 39.8µM | ADP FP counter inactive | RECQ1 inh-2 inactive
COC(=O)c1ccc(COc2ccc(/C=C(\C#N)c3nc4ccccc4[nH]3)cc2OC)o1	BLM inh-1 14.1µM, RECQ1 inh-1 inconclusive | BLM inh-2 inconclusive | RECQ1 inh-2 79.4µM
S=C1NCN(Cc2ccco2)CN1	none
COc1cccc2c1C(=O)c1c(O)c3c(c(O)c1C2=O)C[C@@](O)(C(=O)CO)C[C@@H]3O[C@H]1C[C@H](N)[C@H](O)[C@H](C)O1	BLM inh-1 28.2µM, TRb SRC2 PPI 22.4µM!, TexasRed fluor 100µM[fluorescent], APE1 inh 7.08µM, GoLoco inh red 2.82µM, RECQ1 inh-1 31.6µM! | BLM inh-2 40.8µM | RECQ1 inh conf 36.3µM
O=C(Nc1ccc(F)c(Cl)c1)C1CCN(S(=O)(=O)c2ccc3c(c2)CCCN3C(=O)C2CCC2)CC1	none (no result: APE1 inh, GoLoco inh red, RECQ1 inh-1)
